Among all 2,100 compounds or so, about 260 (12%) were called active. About 58% were inconclusive and are not listed. The call rests on the fitted dose curve; in most records, active means well fitted cell-killing curve with a large enough effect; inconclusive means small, poorly fitted or top-dose-only effect, or effect the other way; inactive means flat fitted curve, though single readings scatter. The list shows a part of the results. A call without a number means that no potency is given here.
Potency means the concentration at half of the fitted maximal effect.

This assay can be described thus: Viability Counterscreen for Confirmatory qHTS for Inhibitors of ATXN expression. Further: nearly all actives have a fitted effect of over 50% in size. The note with it: HEK-293 ATXN2-luc cells viability, CellTiter-Fluor, 24 h. In short, it runs like this:
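Luminescence read-out (SteadyGlo, 5 min) followed a 30 min Gly-Phe-AFC (25 uM final) viability fluorescence read. ATXN2-luciferase reporter cells were exposed 24 h to a dilution series. Medium-only wells served as the 100% inhibition reference.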
Regarding `CCOc1cc(/C=N/Nc2cc(C)nc(-n3nc(C)cc3C)n2)ccc1O`, the Potency was 3.98 µM (active).
As to `NS(=O)(=O)c1ccc(NC(=O)COC(=O)c2c3c(nc4ccccc24)/C(=C\c2ccc4c(c2)OCO4)CCC3)cc1`, the Potency result is “inactive”.
Under `CCOC(=O)c1c(NC(=O)COC(=O)CNC(=O)c2ccco2)sc(C)c1C` stands “inactive”; under `CC(C)(C)N(Cc1ccc2c(c1)OCO2)C(=O)/C=C\S(=O)c1ccccc1` (configuration not stated), 17.8 µM (active); under `CCOC(=O)N1CCN(S(=O)(=O)c2ccc(C(=O)NNc3nc4c(C)cc(C)cc4s3)cc2)CC1`, “inactive”.
Under `CCN(CC)S(=O)(=O)c1ccc(NC(=O)Nc2cccc(C(F)(F)F)c2)cc1` stands “inactive”; under `COC(=O)C(Cc1ccc(O)cc1)NC(=O)C(C)Oc1ccccc1` (configuration not stated), “inactive”; under `O=C(N/N=C(\Cc1ncc[nH]1)c1ccccc1)c1cccnc1`, “inactive”.
For `O=c1c2ccccc2sc2c(CO)ccc(NCCN3CCCCC3)c12` the value was 22.4 µM (active).
Take `C/C(=N\NC(=O)c1ccc(CN2CCc3ccccc3C2)cc1)c1ccccc1O`: the Potency result is “inactive”.
Under `Cc1cc(C)cc(NC(=O)CSc2nc3[nH]ncc3c(=O)[nH]2)c1` stands “inactive”; under `CC(=O)c1cccc(-c2ccnc3c2CC(C(=O)Nc2ccc(F)c(Cl)c2)O3)c1` (configuration not stated), “inactive”; under `Cc1cc(Cl)ccc1OCCCC(=O)NNC(=O)c1ccccc1O`, “inactive”.
`O=C(c1ccco1)N(CCCN1CCOCC1)c1nc(-c2ccc(Cl)cc2)cs1`: the Potency entry is “inactive”.
With `O=[N+]([O-])c1c(Nc2ccccn2)cc(Cl)c2nonc12`, the Potency is 11.2 µM (active).
On to `Cc1ccc(-c2c(C#N)c(N)n3c(nc4ccccc43)c2C#N)cc1`, for which the Potency result is “inactive”.
For `Cc1c(C(=O)N/N=C/c2c(O)ccc3ccccc23)nnn1-c1nonc1N` the value was “inactive”; for `O=C(CN1C(=O)c2ccccc2S1(=O)=O)c1ccc(O)c(O)c1`, “inactive”; for `NS(=O)(=O)c1ccc(CCNC(=O)c2cc(-c3ccccn3)nc3ccc(Br)cc23)cc1`, 35.5 µM (active).
With `O=C(CNS(=O)(=O)c1ccc([N+](=O)[O-])cc1)N/N=C/c1ccc(O)cc1O`, the Potency result is “inactive”.
Under `CCCCC(=O)NC(c1ccc(N(CC)CC)cc1)c1ccc2cccnc2c1O` (configuration not stated) stands “inactive”; under `Cc1nc(N2CCN(Cc3ccc4c(c3)OCO4)CC2)c2oc3ccccc3c2n1`, “inactive”; under `CCN(CC)CCCNc1nc2ccccc2c2nc(-c3ccncc3)nn12`, 25.1 µM (active).
For `CC1CCCN(c2ncnc3c2cnn3-c2ccc(Cl)cc2)C1` (configuration not stated) the value was “inactive”; for `COc1ccc(/C(N)=N/OC(=O)N2CCOCC2)cc1`, “inactive”; for `CC(C)(C)c1ccc(C(=O)N2CCCCCC2=O)cc1`, “inactive”.
For the compound `C=CCc1ccccc1OCC(O)CN1CCN(CCN2C(=O)c3cccc4cccc(c34)C2=O)CC1` (configuration not stated), the Potency was 31.6 µM (active).
For `CC1(C)CC(N2CCN(Cc3ccccc3)CC2)=CC(=[N+]2CCCCC2)C1` the value was “inactive”; for `CCn1c(/C=C/c2ccc([N+](=O)[O-])o2)nc2ccccc2c1=O`, 10 µM (active); for `COc1ccc(CCNC2=C(Cl)C(=O)N(Cc3ccccc3)C2=O)cc1OC`, “inactive”.
Under `Cc1ccc(/C=C2\SC(=S)N(CCCC(=O)Nc3cc(C)on3)C2=O)cc1` stands “inactive”; under `O=C(Nc1ccc(NC(=O)c2ccc(Cl)cc2Cl)cc1)c1cccs1`, “inactive”.
Regarding `O=C(CCCN1C(=O)S/C(=C\c2ccccc2)C1=O)NNC(=O)c1ccccc1O`, the Potency result is “inactive”.
As to `Cc1cc(NC(=O)CSc2nccn2-c2cccc(C)c2C)no1`, the Potency entry is “inactive”.
For `CCn1ccnc1CN1CCCC(C(=O)c2ccc3cc(OC)ccc3c2)C1` (configuration not stated) the value was “inactive”; for `CC(C)=CCc1c(O)cc2oc3c(CC=C(C)C)c(O)c(O)c(CC=C(C)C)c3c(=O)c2c1O`, “inactive”.
Under `O=C(CSc1ccc2ccccc2c1)Nc1nc2ccccc2[nH]1` stands “inactive”; under `Cc1cc(=O)[nH]c(N=N/C(=N/Nc2ccccc2C)c2ccccc2)n1`, 12.6 µM (active); under `Cc1ccc(C(=O)NC(C)CCc2ccccc2)cc1S(=O)(=O)N1CCOCC1` (configuration not stated), “inactive”.
Under `Cc1ccc(Cc2cnc(NC(=O)/C(C#N)=C/c3ccc(-c4cccc([N+](=O)[O-])c4)o3)s2)cc1` stands 22.4 µM (active).
`O=C(N/N=C/c1ccccc1O)/C(=C/c1ccccc1)CCO`: the Potency entry was “inactive”.
With `O=C(Nc1ccc(Br)cc1)c1cccc(OC(=S)N2CCOCC2)c1`, the Potency entry is “inactive”.
For `Cc1cc(SCC(=O)NN)c2cc(Br)ccc2n1` the value was “inactive”; for `COc1ccc(C(=O)/C=C/c2cccc(OCc3ccccc3)c2)cc1CSCC(=O)O`, “inactive”; for `Cn1c(CO)c(-c2ccccc2)c2cc([N+](=O)[O-])ccc21`, “inactive”.
With `Cc1[nH]n(-c2ccccc2)c(=O)c1C=Nc1cccc2cccnc12`, the Potency entry is “inactive”.
Regarding `Cn1c(SCC(=O)N/N=C/c2ccc([N+](=O)[O-])s2)nnc1-c1ccc(Cl)cc1`, the Potency was 11.2 µM (active).
Under `OC(c1ccccn1)(c1ccccn1)c1ccccn1` stands “inactive”; under `Cc1cc(Oc2ccc(Cl)cc2)nc(-c2ccccn2)n1`, “inactive”; under `COc1cc([N+](=O)[O-])cc(/C=N/NC(=O)c2ccc(NC(=O)c3ccc(C)cc3)cc2)c1O`, 1.78 µM (active).
Consider `Cc1ccc(-c2cc(C(=O)NCCCN3CCOCC3)no2)cc1`, for which the Potency result is “inactive”.
For `O=C(N/N=C/c1ccc(O)cc1O)c1ccncc1` the value was “inactive”; for `Cc1ccc(-c2nc3cc(Br)cnc3nc2-c2ccc(C)cc2)cc1`, “inactive”; for `Cc1ccc(CN(C)C(=O)CN2C(=O)NC(c3ccccc3)(c3ccccc3)C2=O)c(C)c1`, “inactive”.
With `O=[N+]([O-])c1ccc(C[n+]2cccc3ccc4cccnc4c32)cc1`, the Potency result is “inactive”.
Regarding `COc1ccccc1-c1cc2nc(-c3ccccc3)cc(N3CCN(C(=O)c4ccoc4)CC3)n2n1`, the Potency is 15.8 µM (active).
Regarding `COC(=O)c1ccccc1S(=O)(=O)NNC(=O)Nc1ccccc1`, the Potency result was “inactive”.
With `COc1cc(CNCc2ccncc2)cc(Br)c1OCc1ccccc1F`, the Potency entry is “inactive”.
On to `CC(=O)NC(c1cccs1)c1cc([N+](=O)[O-])c2cccnc2c1O` (configuration not stated), for which the Potency was 12.6 µM (active).
For `COc1ccc(C(=O)/C=C/c2ccc(OC3CSC3)cc2)cc1OC`, the Potency result is “inactive”.
Under `CCN(CC)S(=O)(=O)c1ccc(N/N=C/c2cc(OC)ccc2O)nc1` stands “inactive”; under `NC(=S)N1OC[C@@H]2COc3ccc4ccccc4c3[C@@H]21`, “inactive”; under `CCCCSc1nc(C)cc(SCC(=O)N/N=C/c2cccc(OC)c2O)n1`, “inactive”.
Turning to `CCn1c2ccccc2c2cc(/C=C(/C#N)C(N)=S)ccc21`, the Potency entry was “inactive”.
Under `Cc1ccc(-c2ccc(/C=N/c3ncn[nH]3)o2)cc1Cl` stands “inactive”; under `COC(=O)c1ccc(N2CCOCC2)c(NC(=O)Nc2cccc(OC)c2)c1`, “inactive”.
As for `COc1cnc(-c2ccccn2)nc1NC(C)C`, the Potency is 10 µM (active).
For `CN(C)c1ccc(C(=O)N/N=C/c2cc(Br)cc(Br)c2O)cc1` the value was “inactive”; for `CCc1cc2c(=O)c(-c3cnn(-c4ccccc4)c3)coc2c(CN2CCOCC2)c1O`, “inactive”.
On to `COc1ccc(CC(N)c2csc(Nc3ccc(C(=O)c4ccccc4)cc3)n2)cc1` (configuration not stated), for which the Potency entry is “inactive”.
For `O=c1c2c(nc3c(-c4cccc(Br)c4)c[nH]n13)CCCC2` the value was 12.6 µM (active); for `CC(C)(C)c1ccc(Oc2ccc(N)cc2)cc1`, “inactive”; for `N#Cc1cc2cc3c(cc2nc1SCC(=O)N1CCOCC1)OCCO3`, “inactive”.
For `COC1=C(c2ccccc2)C(=O)c2ccccc2C1=O` the value was “inactive”; for `O=S(=O)([N-]c1nc2ccccc2nc1-[n+]1ccc(Cc2ccccc2)cc1)c1ccc(Br)s1`, 7.94 µM (active); for `Clc1c(Cl)c(Cl)c2n[nH]nc2c1Cl`, “inactive”.
For `O=C1c2cccc3cc([N+](=O)[O-])cc(c23)C(=O)N1CCN1CCCC1` the value was 3.16 µM (active).
With `O=C(NN=C1CCCC1)c1cc(-c2ccc(F)cc2)nc2ccccc12`, the Potency result was “inactive”.
`COc1ccc(Cc2nnc(N/N=C/c3ccccc3O)[nH]c2=O)cc1OC`: the Potency is 4.47 µM (active).
For `COc1nn(-c2ccccc2)c(=O)c(Cl)c1Cl`, the Potency was 2.82 µM (active).
Take `COc1ccccc1NC(=O)Nc1nc(CC(=O)N2CCN(c3ccccc3)CC2)cs1`: the Potency entry is “inactive”.
Under `Cc1cc2sc3ccc(C#CC4(O)CCCCC4)cc3c(=O)c2cc1C` stands “inactive”; under `Cc1cc(C(=O)CN2C(=O)c3ccccc3S2(=O)=O)c(C)n1C(C)C`, “inactive”; under `COc1ccc(C(NC(C)=O)c2cc(Cl)c3cccnc3c2O)cc1OC` (configuration not stated), 10 µM (active).
Under `CC(Sc1ccc(Cl)cc1)C(=O)NNC(=O)c1ccccc1O` (configuration not stated) stands “inactive”; under `COc1ccc(C(=O)NC(=S)NNC(=O)c2cnccn2)cc1`, “inactive”; under `Cn1c(/C=C/c2ccc(Cl)cc2)c([N+](=O)[O-])c(=O)n(C)c1=O`, 22.4 µM (active).
For `O=C(N/N=C/c1cc([N+](=O)[O-])ccc1O)c1ccc(COc2ccc3c(c2)CCC3)o1` the value was 11.2 µM (active); for `CCCCC(=O)NNC(=S)NC(=O)c1ccc(C)cc1`, “inactive”.
Regarding `COc1ccc(/C=C2/CSC/C(=C/c3ccc(OC)c(OC)c3)C2=O)cc1OC`, the Potency was 11.2 µM (active).
For the compound `CC(=O)c1ccc(N2CCc3ccccc3C2)c([N+](=O)[O-])c1`, the Potency result was “inactive”.
For `Cc1ccc2c(CC(=O)NNC(=O)c3ccccc3O)coc2c1` the value was “inactive”; for `Cc1ccc(NC(=O)CSc2ccc(Br)cc2)cc1S(=O)(=O)N1CCOCC1`, “inactive”; for `O=C(COc1ccc(F)cc1)N/N=C/c1cccc2cccnc12`, “inactive”.
Consider `O=c1cc(N2CCN(c3ccccc3)CC2)[nH]c(=O)n1C1CCCCC1`, for which the Potency entry is “inactive”.
For `Nc1nc(NCCCN2CCOCC2)nc(Nc2ccccc2F)c1[N+](=O)[O-]` the value was “inactive”.
For `c1ccc(Cn2c(-c3ccccc3)c[n+]3c2SCCC3)cc1` the value was “inactive”; for `COc1cc(C(=O)N/N=C(\c2ccccc2)c2ccccn2)cc(OC)c1OC`, 2.24 µM (active); for `CC(=O)Oc1ccc(C23c4ccccc4C2(OC(C)=O)c2cc(OC(C)=O)ccc23)cc1` (configuration not stated), 28.2 µM (active).
For `COc1ccc(Cl)cc1S(=O)(=O)N1CCN(C(=O)c2n[nH]c(=O)c3ccccc23)CC1`, the Potency entry was “inactive”.
For `CCc1nc2ccc(C(=O)N(C)Cc3ccccc3)cn2c1N(C)Cc1ccc(OC)cc1`, the Potency entry was “inactive”.
Under `O=c1c2c(nc3c(-c4ccc(Cl)cc4)c[nH]n13)CCC2` stands “inactive”.

The values are drawn from PubChem BioAssay AID1745850 (National Center for Advancing Translational Sciences (NCATS), 2022).
